Assay outcomes from PubChem.
MT1-MMP txn act: MT1-MMP promoter reporter activation – cell-based, luciferase luminescence, primary screen | activation factor at 10 µM | 0.16% of 86,000 active | HT1080 MT1-MMP promoter luciferase reporter, overnight; active compounds read high;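 active = activation factor of at least 2 for MT1-MMP transcription at 10 µM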
DAT uptake mod: changed hDAT dopamine uptake under cocaine IC80, either direction, primary screen, cocaine antagonist project, cell-based, LLC-PK1 hDAT, [14C]-dopamine uptake, MLSMR; Sodium-dependent dopamine transporter (Homo sapiens), Q01959; LLC-PK1 hDAT cells, [14C]-dopamine uptake with cocaine IC80; actives deviate in either direction; B-score at 10 µM; 1.3% of 110,000 active; AID 449768, 2010;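 active = Z score or B-score, a plate-position-corrected score, falls beyond the plate's 99.7% confidence bounds, in either direction; inactive = both scores lie inside the 99.7% bounds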;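 also: scored against the spread of the other compound wells on the same plate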
ERa SRC1 inh: ERα–SRC-1 coactivator interaction inhibitors, primary screen, biochemical, TR-FRET, ERα LBD, estradiol-bound | Estrogen receptor (Homo sapiens), P03372 | TR-FRET ER-alpha LBD / SRC-1 peptide | inhibition, % at 25.6 µM | 1.7% of 86,000 active; in the data active = inhibition above about 50%;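 also: 0% = receptor plus peptide control and 100% = peptide only without receptor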
Target sequence (P03372 whole entry, looked up, the tested form may be a part): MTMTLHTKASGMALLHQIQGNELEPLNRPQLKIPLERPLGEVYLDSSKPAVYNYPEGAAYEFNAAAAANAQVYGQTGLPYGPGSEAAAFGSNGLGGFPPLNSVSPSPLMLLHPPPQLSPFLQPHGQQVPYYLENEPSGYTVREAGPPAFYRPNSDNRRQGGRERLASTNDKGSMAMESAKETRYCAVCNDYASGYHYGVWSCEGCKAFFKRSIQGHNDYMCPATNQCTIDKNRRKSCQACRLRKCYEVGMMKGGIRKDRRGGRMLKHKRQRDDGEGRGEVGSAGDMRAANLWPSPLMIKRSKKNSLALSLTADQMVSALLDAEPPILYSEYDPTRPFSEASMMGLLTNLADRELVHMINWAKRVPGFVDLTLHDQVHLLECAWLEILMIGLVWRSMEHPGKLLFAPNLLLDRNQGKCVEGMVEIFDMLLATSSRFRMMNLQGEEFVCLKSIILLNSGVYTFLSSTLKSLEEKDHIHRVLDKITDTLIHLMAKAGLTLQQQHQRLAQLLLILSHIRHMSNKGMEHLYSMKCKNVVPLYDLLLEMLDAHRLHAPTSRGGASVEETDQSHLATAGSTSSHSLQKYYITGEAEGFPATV
ERa coact pot: enhancers of ERα–SRC-1 coactivator binding, primary screen, biochemical, TR-FRET, ERα LBD, low estradiol. TR-FRET ERalpha-LBD/SRC-Cy5 coactivator binding, 2 h; 100 = basal binding, no effect. Estrogen receptor (Homo sapiens), P03372. 1.3% of 86,000 active. coactivator binding (% of control), % at 25.6 µM; in the data active = activity above about 200%;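 also: binding measured in presence of low estradiol as agonist stimulus; 0% = peptide alone without receptor and 100% = receptor with peptide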
ERb coact inh: inhibitors of ERβ-SRC1 coactivator interaction, primary screen, biochemical, TR-FRET, ERβ LBD, SRC-1 peptide; Estrogen receptor beta (Homo sapiens), Q92731; TR-FRET ER-beta LBD / SRC1-Cy5 peptide binding; receptor agonist-loaded with 1 µM estradiol; inhibition, % at 25.6 µM; 1.3% of 86,000 active;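 active = compounds whose percent inhibition of the receptor-coactivator binding signal exceeds about 50% in the single-dose screen, limit read from the data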;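 also: 0% = receptor plus peptide wells without compound and 100% = peptide-only wells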
* = called active by the depositor; . = not tested or not shown; [ ] = another dose, or the depositor's remark. Sampled rows, rich in hits. Any-hit rate of the full collection: about 3.8%.

SMILES	MT1-MMP txn act	DAT uptake mod	ERa SRC1 inh	ERa coact pot	ERb coact inh
CC(=O)O[C@H]1C[C@@]2(C)[C@@H](C[C@@H](O)[C@H]3[C@@]4(C)CC[C@@H](O)[C@@H](C)C4CC[C@@]32C)/C1=C(\CCC=C(C)C)C(=O)O (stereo partly drawn)	.	0.465	.	.	.
O=C(O)CCC(=O)N1CCN(c2cccc(Cl)c2)CC1	1.1	-1.52	-27.2	104.4	-8.0
CCN1CCN(Cc2c(O)c(Cl)cc3c(C)cc(=O)oc23)CC1	1.1	-0.958	47.8	41.5	62.9*
COC(=O)C1=C(C)NC(C)=C(C(=O)OC)C1C(=O)OCC(=O)N1c2ccccc2CC1C (stereo not drawn)	1.3	1.88	-1.9	85.8	25.8
CCO[C@@H]1OC(C(=O)NCc2nc3ccccc3[nH]2)=C[C@H](c2ccc(C(F)(F)F)cc2)[C@H]1CCCO	.	1.3	.	.	.
CCN1C(=O)N[C@@H](c2ccco2)C(C(=O)OC)=C1C	.	0.341	.	.	.
CN(C)S(=O)(=O)N(CC(=O)Nc1ccccc1C(F)(F)F)c1ccccc1	1.1	-1.33	69.8*[fluorescence artefact?]	67.0	33.9
COCCN1C=C(C(=O)OC)C(c2ccccc2C(F)(F)F)C(C(=O)OC)=C1	1.2	-0.69	-5.1	92.2	-8.1
Nc1ccc(Nc2nc(-c3ccncc3)cs2)cc1	.	1.46	22.9	56.6	5.9
CN(C)CCNc1oc(COc2ccc(Cl)cc2Cl)nc1C#N	1.2	-0.203	11.4	76.3	-0.4
CCCCn1c(SCC(=O)NC(=O)NCc2ccco2)nc2cc(S(N)(=O)=O)ccc21	1.1	0.0422	57.6*[fluorescence artefact?]	79.8	43.4
Cc1ccccc1OCC(=O)Nc1ccc(N2CCN(S(C)(=O)=O)CC2)cc1	1.3	-8.1*	10.8	105.8	15.1
CC(=O)c1ccc(NC2OC(C)C(O)C(O)C2O)cc1 (stereo not drawn)	1.1	-2.78*	-0.8	106.1	0.5
Cc1ccc2oc(=O)c3cc(C(=O)N4CCN(C(=O)c5ccco5)CC4)sc3c2c1	1.1	.	2.9	97.4	-20.8
CC(OC(=O)c1snc(C(=O)NC2CCCCC2)c1N)C(=O)NC1CCCCC1 (stereo not drawn)	1.1	1.02	-29.1	107.3	-9.5
CCCCOc1ccc(-c2c(C#N)c(N)nc(SCC(N)=O)c2C#N)cc1	1.2	-2.25*	41.9	270.6*[fluorescence artefact?]	40.9
O=C(NCc1ccco1)C(c1ccccc1)N(C(=O)Cc1cccs1)c1ccccc1F (stereo not drawn)	1	0.24	-3.9	72.0	-9.0
Cc1ccc(Cn2nnc3c(=O)[nH]c(C4CCN(S(=O)(=O)c5ccccc5)CC4)nc32)cc1	1.1	2.88*	.	.	.
Nc1nnc(SCc2ccc(F)cc2)n1-c1ccccc1	1	0.0728	-2.2	110.7	-2.1
c1coc(-c2nn3c(-c4ccco4)nnc3s2)c1	1.2	.	57.7*[fluorescence artefact?]	76.4	55.4*
Cc1cccc(Nc2nnc(-c3ccc(C(=O)N4C[C@H]5C[C@H](C4)c4cccc(=O)n4C5)cc3)c3ccccc23)c1	1	1.75*	2.5	101.1	-17.8
CCCCNC(=O)C(c1ccc(OCC(=O)OC)c(C(=O)OC)c1)N(CCc1c[nH]c2ccccc12)C(=O)CCCCCN1C(=O)NC(c2ccc(-c3ccccc3)cc2)C(C(=O)OCc2ccccc2)=C1C (stereo not drawn)	1	-0.569	.	.	.
CCOC(=O)c1c(C)[nH]c(C)c1C(=O)CSc1nnc(-c2ccc(OC(F)F)cc2)o1	1.2	-0.882	45.6	276.2*	23.8
Cc1cc(C)c(C#N)c(SC2CCCCC2=O)n1 (stereo not drawn)	1	0.371	-6.7	105.5	-6.0
O=C1c2ccsc2SCCN1Cc1cccc(Cl)c1	1.1	1.75	1.1	100.0	-1.0
SMILES	MT1-MMP txn act	DAT uptake mod	ERa SRC1 inh	ERa coact pot	ERb coact inh
COc1ccc(-c2ccc(-c3noc(-c4ccccc4C)n3)c(OC)n2)cc1	0.9	-0.608	-3.0	230.1*[fluorescence artefact?]	23.0
C[C@H](NC(=O)c1nc[nH]c1C(=O)NC1CCN(C(=O)OC(C)(C)C)CC1)C(=O)OCc1ccccc1	.	0.104	.	.	.
CC1CCCN(C(=O)C(C)Sc2nc(-c3ccccc3)cc(C(F)(F)F)n2)C1 (stereo not drawn)	1	0.988	-1.3	84.5	7.9
COc1ccccc1C1CC(c2cccs2)=Nc2ccccc2S1 (stereo not drawn)	2.1*	-0.659	-0.1	79.9	0.2
CC(=O)c1ccc(NS(=O)(=O)Cc2ccc(Cl)cc2)cc1	1.2	3.18*	25.6	75.5	-4.1
Cn1nc([N+](=O)[O-])c2c(-c3nc4ccccc4s3)c(N)n(C3CCCCC3)c2c1=O	1.2	-0.0615	93.4*	4.4	65.4*
